Source: PubChem BioAssay (NCI)
Compounds without any hit were thinned out: in the full panel of roughly 83,000, 20% have a hit.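 Note: values are percent growth. 100 is the growth of untreated cells, values between 100 and 0 indicate rising inhibition; between -100 and 0 indicates cell death.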 The source made the active and inactive calls. How the source made its calls: active means growth percent below 10; inactive means the rest.

Columns and labels:
Test in all cases: NCI-60 one-dose screen, 48 h (100 = growth as untreated, 0 = no growth, -100 = all killed)
Settings in all cases: 10 µM unless noted
NCI-H23 lung = test system: NCI-H23 lung
NCI-H226 lung = test system: NCI-H226 lung
NCI-H322M lung = test system: NCI-H322M lung
HOP-62 NSCLC = test system: HOP-62 NSCLC
NCI-H460 lung = test system: NCI-H460 lung
NCI-H522 lung = test system: NCI-H522 lung
A549/ATCC NSCLC = test system: A549/ATCC NSCLC
786-0 renal = test system: 786-0 renal
COLO 205 colon = test system: COLO 205 colon
DU-145 prostate = test system: DU-145 prostate
K-562 leukemia = test system: K-562 leukemia
MALME-3M melanoma = test system: MALME-3M melanoma
MDA-MB-231 breast = test system: MDA-MB-231 breast
RXF 393 renal = test system: RXF 393 renal
SF-268 CNS = test system: SF-268 CNS
SF-295 CNS = test system: SF-295 CNS
SF-539 CNS = test system: SF-539 CNS
UACC-257 melanoma = test system: UACC-257 melanoma
M14 melanoma = test system: M14 melanoma

Measured: growth

S=C(N/N=C/c1ccccn1)Nc1ccccn1
active: NCI-H460 lung 2.59% | NCI-H522 lung -39.9% | 786-0 renal 2.42% | COLO 205 colon 9.1% | K-562 leukemia 8.45% | RXF 393 renal 2.43% | UACC-257 melanoma -14.9% | M14 melanoma 0.168%
inactive: NCI-H23 lung 23.8% | NCI-H226 lung 12.1% | NCI-H322M lung 22.4% | HOP-62 NSCLC 13.7% | A549/ATCC NSCLC 20.7% | DU-145 prostate 28.4% | MALME-3M melanoma 10.6% | MDA-MB-231 breast 42.4% | SF-268 CNS 32% | SF-295 CNS 27.1% | SF-539 CNS 14.1%

NC1=CC(=O)c2ccccc2C1=O
inactive: NCI-H23 lung 40.2% | NCI-H226 lung 91.7% | NCI-H322M lung 97% | HOP-62 NSCLC 80.9% | NCI-H460 lung 89.8% | NCI-H522 lung 89.4% | A549/ATCC NSCLC 75.9% | 786-0 renal 105% | COLO 205 colon 104% | DU-145 prostate 63.8% | K-562 leukemia 92.6% | MALME-3M melanoma 38.8% | MDA-MB-231 breast 82.1% | RXF 393 renal 100% | SF-268 CNS 95.6% | SF-295 CNS 69% | SF-539 CNS 106% | UACC-257 melanoma 69% | M14 melanoma 83%

O=C1c2ccccc2C(=O)c2sc(Nc3cccc(Cl)c3)nc21
inactive: NCI-H322M lung 64.5% | NCI-H460 lung 72.1% | A549/ATCC NSCLC 30.7% | COLO 205 colon 84.7% | SF-295 CNS 66.2%
active: NCI-H23 lung -51.4% | NCI-H226 lung -44.3% | HOP-62 NSCLC -77.3% | NCI-H522 lung -32% | 786-0 renal 8.79% | DU-145 prostate -93.9% | K-562 leukemia 6.87% | MALME-3M melanoma -89.9% | MDA-MB-231 breast -8.62% | RXF 393 renal -11.5% | SF-268 CNS -7.47% | SF-539 CNS -91.5% | UACC-257 melanoma -74.9% | M14 melanoma -89.1%

Cc1cc2nc(CS)[nH]c2cc1C
inactive: NCI-H23 lung 97.1% | NCI-H226 lung 93.1% | NCI-H322M lung 76.4% | HOP-62 NSCLC 92.7% | NCI-H460 lung 93% | NCI-H522 lung 74.7% | A549/ATCC NSCLC 94.2% | 786-0 renal 81.6% | COLO 205 colon 90.3% | DU-145 prostate 93.9% | K-562 leukemia 76.8% | MALME-3M melanoma 95.7% | MDA-MB-231 breast 99% | RXF 393 renal 76.9% | SF-268 CNS 103% | SF-295 CNS 102% | SF-539 CNS 94.6% | UACC-257 melanoma 101% | M14 melanoma 89.9%

O=C(/C=C\c1cc(Br)ccc1O)/C=C/c1cc(Br)ccc1O
active: NCI-H23 lung -11.9% | NCI-H226 lung -64.8% | NCI-H322M lung 6.71% | HOP-62 NSCLC -57.3% | NCI-H460 lung -34.9% | NCI-H522 lung -62.9% | A549/ATCC NSCLC -8.66% | 786-0 renal -68% | COLO 205 colon -70.6% | DU-145 prostate 2.79% | K-562 leukemia 5.64% | MALME-3M melanoma -5.41% | MDA-MB-231 breast 0.442% | RXF 393 renal -49.4% | SF-268 CNS -17.9% | SF-295 CNS -1.61% | SF-539 CNS -49.1% | UACC-257 melanoma -16.7% | M14 melanoma -51.7%

CNC(=O)N/N=C/c1ccc([N+](=O)[O-])o1
inactive: NCI-H23 lung 101% | NCI-H226 lung 104% | NCI-H322M lung 88.7% | HOP-62 NSCLC 102% | NCI-H460 lung 109% | NCI-H522 lung 85.2% | A549/ATCC NSCLC 82.3% | 786-0 renal 111% | COLO 205 colon 109% | DU-145 prostate 104% | K-562 leukemia 96.5% | MALME-3M melanoma 112% | MDA-MB-231 breast 97.6% | RXF 393 renal 115% | SF-268 CNS 94.2% | SF-295 CNS 107% | SF-539 CNS 110% | UACC-257 melanoma 87.8% | M14 melanoma 102%

Nc1ccc(SSc2ccc(N)cc2)cc1
inactive: NCI-H23 lung 89.9% | NCI-H226 lung 103% | NCI-H322M lung 92.5% | HOP-62 NSCLC 114% | NCI-H460 lung 100% | NCI-H522 lung 84.1% | A549/ATCC NSCLC 77.7% | 786-0 renal 100% | COLO 205 colon 106% | DU-145 prostate 111% | MALME-3M melanoma 104% | MDA-MB-231 breast 82.4% | RXF 393 renal 108% | SF-268 CNS 106% | SF-295 CNS 82.6% | SF-539 CNS 106% | UACC-257 melanoma 86.1% | M14 melanoma 97.7%

Cn1c2ccccc2c2nnc(N/N=C/c3ccccn3)nc21
active: NCI-H226 lung 5.03% | HOP-62 NSCLC 4.96% | NCI-H460 lung -11.5% | 786-0 renal -21.6% | COLO 205 colon -8.79% | MALME-3M melanoma -34.1% | SF-268 CNS 6.74% | SF-295 CNS -25.3% | SF-539 CNS -35.9% | UACC-257 melanoma 7.22% | M14 melanoma -42.1%
inactive: NCI-H23 lung 19.3% | NCI-H322M lung 11.8% | NCI-H522 lung 18.2% | A549/ATCC NSCLC 21.1% | DU-145 prostate 13.7% | K-562 leukemia 10.2% | MDA-MB-231 breast 56.2%
